For assay [1], the target named is Retinoic acid receptor RXR-alpha (Homo sapiens) (UniProt P19793). As to the kind of experiment: ATG_RXRa_TRANS: Attagene TRANS-FACTORIAL HepG2 Assay for human Retinoid X Receptor alpha (RXRa) (AID 2283012; active means hit-call score of the fitted dose curve at least 0.9, where 1 is the maximum). In a few lines:
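Measures exogenous chimeric NR-GAL4 activity in transfected HepG2 liver cells after 24 h of dosing. Induced reporter mRNA was detected by RT-PCR with capillary electrophoresis, and gain of signal was analysed against DMSO.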

The target of assay [2] is human Retinoid X Receptor beta (RXRb), RXRB (gene 6257) (UniProt P28702). As to the kind of experiment: ATG_RXRb_TRANS: Attagene TRANS-FACTORIAL HepG2 Assay for human Retinoid X Receptor beta (RXRb) (AID 2283013; active means hit-call score of the fitted dose curve at least 0.9, where 1 is the maximum). The method in brief: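 Chimeric receptor-Gal4 activity was assessed in transiently transfected human HepG2 cells after 24 h exposure. Transcripts from GAL4-UAS reporters were quantified by fluorescent RT-PCR and capillary electrophoresis, with DMSO as negative control and baseline.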
human Retinoid X Receptor beta (RXRb), RXRB (gene 6257), sequence (P28702 whole entry, looked up, the tested form may be a part): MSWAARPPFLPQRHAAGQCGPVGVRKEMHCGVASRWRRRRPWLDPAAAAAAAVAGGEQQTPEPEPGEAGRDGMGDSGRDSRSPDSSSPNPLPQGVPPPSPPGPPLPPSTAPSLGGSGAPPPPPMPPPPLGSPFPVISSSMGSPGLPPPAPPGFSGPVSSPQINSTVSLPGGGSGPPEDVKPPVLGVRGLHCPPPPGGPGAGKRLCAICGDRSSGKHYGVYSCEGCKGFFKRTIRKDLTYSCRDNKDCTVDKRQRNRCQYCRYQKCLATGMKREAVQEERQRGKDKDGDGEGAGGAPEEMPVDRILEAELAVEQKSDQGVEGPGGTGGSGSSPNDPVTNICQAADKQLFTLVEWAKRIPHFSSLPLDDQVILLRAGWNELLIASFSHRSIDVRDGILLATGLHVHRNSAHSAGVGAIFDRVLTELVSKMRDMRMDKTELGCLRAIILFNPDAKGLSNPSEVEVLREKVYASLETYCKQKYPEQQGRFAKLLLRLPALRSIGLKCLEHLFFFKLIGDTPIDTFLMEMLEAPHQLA

In assay [3] the target is human Thyroid Receptor alpha (THRa1), THRA (gene 7067) (UniProt P10827). Put plainly: ATG_THRa1_TRANS: Attagene TRANS-FACTORIAL HepG2 Assay for human Thyroid Receptor alpha (THRa1) (AID 2283014; active means hit-call score of the fitted dose curve at least 0.9, where 1 is the maximum). The method in brief: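 Transient HepG2 transfection, NR-Gal4 chimera driving GAL4-UAS reporters; 24 h compound exposure; total RNA, oligo(dT) RT, PCR, fluorescent primer extension, capillary electrophoresis. Upward direction vs DMSO control.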
human Thyroid Receptor alpha (THRa1), THRA (gene 7067), sequence (P10827 whole entry, looked up, the tested form may be a part): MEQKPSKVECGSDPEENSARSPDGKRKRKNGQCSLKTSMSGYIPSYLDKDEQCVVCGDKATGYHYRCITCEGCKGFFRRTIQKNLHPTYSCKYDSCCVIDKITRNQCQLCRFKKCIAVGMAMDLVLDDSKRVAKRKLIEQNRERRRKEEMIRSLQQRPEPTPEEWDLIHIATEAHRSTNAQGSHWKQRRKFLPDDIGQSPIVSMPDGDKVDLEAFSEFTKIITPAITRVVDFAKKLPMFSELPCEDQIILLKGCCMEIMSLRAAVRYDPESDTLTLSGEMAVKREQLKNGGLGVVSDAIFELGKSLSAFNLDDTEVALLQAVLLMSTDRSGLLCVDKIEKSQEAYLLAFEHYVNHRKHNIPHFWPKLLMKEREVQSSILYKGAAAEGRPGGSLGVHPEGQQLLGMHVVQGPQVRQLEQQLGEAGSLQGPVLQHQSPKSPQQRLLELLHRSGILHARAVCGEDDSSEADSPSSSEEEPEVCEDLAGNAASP

Read-out in assay [4]: E-selectin (Homo sapiens) (UniProt P16581)
As to the kind of experiment: BSK_3C_Eselectin: BioMAP Diversity Plus: 3C Assay for Eselectin Biomarker Activity (AID 2283015).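 On outcome: cell surface E-selectin protein quantified by ELISA 24 h after dosing.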 As to conditions: primary human endothelial cells (HUVEC); actives raise or lower the signal. The method in brief: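 HUVEC, 3C stimulation; compound exposure 24 h; E-selectin by ELISA; gain- or loss-of-signal fitted bidirectionally vs DMSO baseline.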

Read-out in assay [5]: Interleukin-1 alpha (IL1a), IL1A (gene 3552)
Put plainly: BSK_BE3C_IL1a: BioMAP Diversity Plus: BE3C Assay for Interleukin-1 alpha (IL1a) Biomarker Activity (AID 2283016). To be noted: primary human bronchial epithelial cells; actives raise or lower the signal. The method in brief: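 Signal from IL-1a ELISA, taken 24 h after chemical dosing of human bronchial epithelial cells, is compared with DMSO as baseline using bidirectional curve fitting.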

Read-out in assay [6]: Monocyte Chemoattractant Protein-1 (MCP1), CCL2 (gene 6347)
Put plainly: BSK_3C_MCP1: BioMAP Diversity Plus: 3C Assay for Monocyte Chemoattractant Protein-1 (MCP1) Biomarker Activity (AID 2283017). As to conditions: primary human endothelial cells (HUVEC); actives raise or lower the signal. The method in brief: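 HUVEC, 3C system; 24 h chemical exposure; MCP-1 by ELISA; bidirectional curve fit vs DMSO baseline.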

Read-out in assay [7]: Human Leukocyte Antigen - DR isotype (HLADR), HLA-DRA (gene 3122)
Put plainly: BSK_3C_HLADR: BioMAP Diversity Plus: 3C Assay for Human Leukocyte Antigen - DR isotype (HLADR) Biomarker Activity (AID 2283019).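 On outcome: ELISA of cell-surface HLA-DR on HUVEC 24 h after dosing.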 To be noted: primary human endothelial cells (HUVEC); actives raise or lower the signal. In a few lines: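 HUVEC, 3C stimulation, 24 h post-dose; HLA-DR by ELISA; bidirectional curve fit vs DMSO baseline; gain or loss of signal scored.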

Read-out in assay [8]: Monocyte Chemoattractant Protein-1 (MCP1), CCL2 (gene 6347)
Put plainly: BSK_4H_MCP1: BioMAP Diversity Plus: 4H Assay for Monocyte Chemoattractant Protein-1 (MCP1) Biomarker Activity (AID 2283018). As to conditions: primary human endothelial cells (HUVEC); actives raise or lower the signal. The method in brief:
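Endothelial cells from umbilical vein were treated with test chemical, then after 24 h MCP-1 levels were quantified by ELISA; endpoint values came from bidirectional fitting with DMSO as baseline of activity.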

By AC50 is commonly meant the concentration giving half of the maximal activity seen.

Where “and” joins values, the source holds several entries; their conditions need not be identical. Equal values may be shown once. Records with an inconclusive call do not appear. The source holds several records for some structures; these can differ, active in one and inactive in another. Calls of active or inactive are those of the source. How the source made its calls, unless noted: active means hit-call score of the fitted dose curve at least 0.9, where 1 is the maximum; inactive means score below 0.9.

E-selectin (Homo sapiens), sequence (P16581 whole entry, looked up): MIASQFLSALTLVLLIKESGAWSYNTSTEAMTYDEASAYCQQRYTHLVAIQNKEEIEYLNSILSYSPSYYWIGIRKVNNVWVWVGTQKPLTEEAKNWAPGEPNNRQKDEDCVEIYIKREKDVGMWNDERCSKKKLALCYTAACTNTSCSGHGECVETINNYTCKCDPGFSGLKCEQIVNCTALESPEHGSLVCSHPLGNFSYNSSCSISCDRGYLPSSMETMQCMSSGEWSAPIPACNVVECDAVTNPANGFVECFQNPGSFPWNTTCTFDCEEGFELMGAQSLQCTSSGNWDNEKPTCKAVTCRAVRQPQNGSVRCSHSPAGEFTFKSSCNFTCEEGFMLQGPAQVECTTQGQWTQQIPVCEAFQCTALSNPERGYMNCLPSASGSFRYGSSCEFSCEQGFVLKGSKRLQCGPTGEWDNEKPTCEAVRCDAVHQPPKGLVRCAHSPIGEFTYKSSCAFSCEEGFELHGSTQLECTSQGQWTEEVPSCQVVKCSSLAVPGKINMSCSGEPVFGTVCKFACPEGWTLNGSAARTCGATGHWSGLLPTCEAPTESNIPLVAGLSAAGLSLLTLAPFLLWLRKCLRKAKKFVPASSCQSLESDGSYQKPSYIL
Retinoic acid receptor RXR-alpha (Homo sapiens), sequence (P19793 whole entry, looked up, the tested form may be a part): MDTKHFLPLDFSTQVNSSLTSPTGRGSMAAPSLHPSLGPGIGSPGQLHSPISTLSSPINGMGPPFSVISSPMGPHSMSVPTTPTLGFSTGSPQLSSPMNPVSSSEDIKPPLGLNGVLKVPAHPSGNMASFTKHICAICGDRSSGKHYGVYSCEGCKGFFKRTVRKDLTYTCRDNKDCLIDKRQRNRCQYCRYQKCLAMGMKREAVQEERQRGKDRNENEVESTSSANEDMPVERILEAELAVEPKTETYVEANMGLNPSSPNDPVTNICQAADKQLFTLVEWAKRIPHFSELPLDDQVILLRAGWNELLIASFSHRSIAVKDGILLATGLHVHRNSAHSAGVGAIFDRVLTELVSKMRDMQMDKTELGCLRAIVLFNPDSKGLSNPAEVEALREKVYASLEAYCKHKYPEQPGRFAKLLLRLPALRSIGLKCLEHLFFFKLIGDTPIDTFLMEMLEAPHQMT

`CCCCOC(=O)C(C)O` (stereo not given): the outcome in assay [1], in assay [2] and in assay [3] was inactive.

For the compound `OCC(F)(F)C(F)(F)C(F)(F)C(F)(F)C(F)(F)C(F)(F)C(F)(F)C(F)(F)CO`, the result in assay [4], in assay [5], in assay [6] and in assay [7] was inactive. The AC50 in assay [5] and in assay [7] was 30 µM (active) in each case.

For the compound `OC(O)C(F)(F)C(F)(F)F`, the compound was classed as inactive in assay [1], in assay [4], in assay [5], in assay [6] and in assay [7].

With `O=C=NCc1cccc(CN=C=O)c1`, the compound was classed as inactive in assay [1], in assay [2], in assay [3], in assay [4], in assay [5] and in assay [6]. The outcome in assay [8] and in assay [7] was inactive.

Regarding `CCOC(=O)CC(=O)C(F)(F)C(F)(F)F`, the compound was called inactive in assay [1], in assay [4], in assay [5], in assay [6], in assay [8] and in assay [7].

Take `OCCCCC(F)(F)C(F)(F)C(F)(F)C(F)(F)F`: the compound was called inactive in assay [1], in assay [4], in assay [5], in assay [6] and in assay [7].

Turning to `FC(F)(F)C(F)(F)C(F)(F)C(F)(F)C(F)(F)C(F)(F)CC[Si](Cl)(Cl)Cl`, the result in assay [1], in assay [2], in assay [4], in assay [5], in assay [6] and in assay [7] was inactive.

On to `O=S(=O)(O)CCC(F)(F)C(F)(F)C(F)(F)C(F)(F)F`, for which the call in assay [3], in assay [4], in assay [5], in assay [6] and in assay [7] was inactive.

Take `CCn1c2ccccc2c2ccccc21`: the call in assay [1] and in assay [3] was inactive. Moreover, in assay [2], the AC50 is 13.3 µM (active).

On to `c1ccc(C[P+](c2ccccc2)(c2ccccc2)c2ccccc2)cc1`, for which the call in assay [1] was inactive. In assay [3], the concentration at half-maximal activity (AC50) was 18.6 µM (active).

As to `O=C(F)C1(F)C(F)(F)C(F)(F)C(F)(F)C(F)(F)C1(F)F`, the result in assay [4], in assay [5], in assay [6], in assay [8] and in assay [7] was inactive.

Take `OCCCC(F)(F)C(F)(F)C(F)(F)C(F)(F)C(F)(F)C(F)(F)C(F)(F)C(F)(F)F`: the AC50 in assay [1] is 23.8 µM (active); in assay [2] it was 2.86 µM (active); in assay [4], 27.4 µM (active) and 50.6 µM (active); in assay [5], 46.9 µM (active) and 39.5 µM (active); in assay [6], 20.8 µM (active) and 31.7 µM (active); in assay [7], 19.4 µM (active) and 43.2 µM (active). In assay [3], the call was inactive.

`CCN(CCO)S(=O)(=O)C(F)(F)C(F)(F)C(F)(F)C(F)(F)C(F)(F)C(F)(F)C(F)(F)C(F)(F)F`: the result in assay [1], in assay [3] and in assay [4] was inactive. Further, the AC50 in assay [5] is 45.7 µM (active) and 19.5 µM (active); in assay [6] it was 23.1 µM (active) and 9.73 µM (active); in assay [7] it was 42.6 µM (active) and 20.2 µM (active).

Turning to `NC(O)(C(F)(F)F)C(F)(F)F`, the result in assay [3], in assay [4], in assay [5], in assay [6], in assay [8] and in assay [7] was inactive.

For `CCC(Cc1c(I)cc(I)c(N)c1I)C(=O)O` (stereo not given), in assay [3], the call was inactive.

For `CCN(CC)c1ccc(N=Nc2ccccc2)cc1`, the compound was classed as inactive in assay [1], in assay [2], in assay [3] and in assay [4]. The AC50 in assay [5] was 20 µM (active); in assay [6], 30.6 µM (active); in assay [7], 11.5 µM (active).

Take `OCC(F)(F)C(F)(F)C(F)(F)CO`: the compound was classed as inactive in assay [1], in assay [4], in assay [5], in assay [6] and in assay [7].

In the case of `CC(C)(C)c1cc(CCC(=O)NCCCCCCNC(=O)CCc2cc(C(C)(C)C)c(O)c(C(C)(C)C)c2)cc(C(C)(C)C)c1O`, the compound was called inactive in assay [1], in assay [4], in assay [5], in assay [6], in assay [8] and in assay [7].

Turning to `O=C(O)C(F)(F)OC(F)(F)C(F)(F)OC(F)(F)C(F)(F)OC(F)(F)F`, the compound was called inactive in assay [1], in assay [3], in assay [4], in assay [5], in assay [6] and in assay [7]. In addition, the half-maximal activity concentration (AC50) in assay [2] is 13.2 µM (active).

In the case of `CCOCOCC`, the result in assay [1] and in assay [3] was inactive.

Consider `OCC(F)(F)C(F)(F)C(F)(F)C(F)(F)C(F)(F)C(F)(F)CO`, for which the result in assay [1], in assay [4], in assay [5], in assay [6] and in assay [7] was inactive.

For `Cc1ccc(S(=O)(=O)C(I)I)cc1`, the call in assay [1], in assay [2] and in assay [3] was inactive. Besides, the half-maximal activity concentration (AC50) in assay [4] was 3.08 µM (active); in assay [5], 5.63 µM (active); in assay [6], 2.58 µM (active); in assay [7] it was 1.15 µM (active).

As for `FC(F)(F)C(F)(F)C(F)(F)C(F)(F)C(F)(F)C(F)(F)C(F)(F)CCI`, the outcome in assay [1], in assay [3], in assay [4], in assay [5], in assay [6] and in assay [7] was inactive.

`CCOC(=O)CCC(C)=O`: the call in assay [2] was inactive.

For `NCC(F)(F)C(F)(F)C(F)(F)C(F)(F)C(F)(F)C(F)(F)C(F)(F)C(F)(F)F`, the compound was classed as inactive in assay [1], in assay [2], in assay [3], in assay [4], in assay [5] and in assay [6]. In addition, the result in assay [7] was inactive. The half-maximal activity concentration (AC50) in assay [6] is 0.57 µM (active).

For `O=C(Cl)C(F)(F)C(F)(F)C(F)(F)C(F)(F)C(F)(F)C(F)(F)F`, the call in assay [1], in assay [2], in assay [4], in assay [5], in assay [6] and in assay [7] was inactive.

Regarding `CN(C(=O)C(F)(F)C(F)(F)C(F)(F)F)[Si](C)(C)C`, the result in assay [1], in assay [3], in assay [4], in assay [5], in assay [6] and in assay [7] was inactive.

For the compound `CCN=C1C=CC(=C(c2ccc(N(CC)CC)cc2)c2ccc(N(CC)CC)cc2)c2ccccc21`, in assay [1], the compound was called inactive. Also, the AC50 in assay [4] was 3.62 µM (active) and 2.78 µM (active); in assay [5] it was 1.99 µM (active) and 1.72 µM (active); in assay [6], 2.22 µM (active) and 2.19 µM (active); in assay [7], 1.95 µM (active) and 1.7 µM (active).
